Values joined by “and” are separate entries in the source; they are usually repeats but may differ in a detail not shown here. Identical values can stand only once. Screen size: about 5,500 compounds; about 2,000 (36%) were called active. Inconclusive results (about 18%) are left out. Rule as the data show it: active = normalized growth mostly below about 0.91 (no sharp cut-off); inconclusive = no clear call, values can overlap the other calls; inactive = mostly above about 0.92. This is one part of the list.
Assay: chemical genetic growth profiling, strain panel (AID 1159580);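 also: tested at 20 µM; growth read once vehicle control cultures reached saturation at 30 °C; 1 = growth at the plate median or of vehicle wells; lower values mean less growth of the strain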
Details: S. cerevisiae deletion strains, growth OD

Measured: normalized growth

C[C@H](N)[C@H](O)c1ccc(O)c(O)c1
inactive: locus YAL013W, strain DEP1, stronger effect = lower value 1 | locus YAL021C, strain ccr4, stronger effect = lower value 1.01 | locus YAL026C, strain drs2, stronger effect = lower value 1.01 | locus YAL030W, strain snc1, stronger effect = lower value 1 | locus YBL061C, strain skt5, stronger effect = lower value 1.01 | locus YBR009C, strain hhf1, stronger effect = lower value 0.997 | locus YBR021W, strain FUR4, stronger effect = lower value 0.991 | locus YBR023C, strain chs3, stronger effect = lower value 0.999 | locus YBR171W, strain sec66, stronger effect = lower value 0.991 | locus YBR229C, strain ROT2, stronger effect = lower value 0.991 | locus YBR231C, strain swc5, stronger effect = lower value 0.982 | locus YBR279W, strain paf1, stronger effect = lower value 1.02 | locus YCL011C, strain gbp2, stronger effect = lower value 1.01 | locus YCL016C, strain dcc1, stronger effect = lower value 0.987 | locus YCL029C, strain bik1, stronger effect = lower value 0.993 | locus YCL061C, strain MRC1, stronger effect = lower value 1 | locus YCL069W, strain vba3, stronger effect = lower value 1.01 | locus YCR088W, strain abp1, stronger effect = lower value 1 | locus YDL005C, strain med2, stronger effect = lower value 0.996 | locus YDL035C, strain GPR1, stronger effect = lower value 1 | locus YDL040C, strain nat1, stronger effect = lower value 1 | locus YDL074C, strain BRE1, stronger effect = lower value 0.983 | locus YDL101C, strain DUN1, stronger effect = lower value 0.992 | locus YDL185W, strain tfp1, stronger effect = lower value 0.982 | locus YDL192W, strain arf1, stronger effect = lower value 0.979 | locus YDR001C, strain nth1, stronger effect = lower value 1.01 | locus YDR069C, strain doa4, stronger effect = lower value 1.01 | locus YDR101C, strain arx1, stronger effect = lower value 1.01 | locus YDR137W, strain rgp1, stronger effect = lower value 1 | locus YDR159W, strain sac3, stronger effect = lower value 1.01 | locus YDR162C, strain NBP2, stronger effect = lower value 0.999 | locus YDR195W, strain ref2 0.991 | locus YDR297W, strain sur2, stronger effect = lower value 1.01 | locus YDR318W, strain mcm21, stronger effect = lower value 0.98 | locus YDR334W, strain swr1, stronger effect = lower value 0.997 | locus YDR335W, strain msn5, stronger effect = lower value 1.01 | locus YDR388W, stronger effect = lower value 0.992 | locus YDR392W, strain spt3, stronger effect = lower value 0.926 | locus YDR502C, strain sam2, stronger effect = lower value 0.99 | locus YEL003W, strain gim4, stronger effect = lower value 1.01 | locus YEL037C, strain rad23, stronger effect = lower value 1 | locus YEL061C, strain CIN8 (second series), stronger effect = lower value 1.01 | locus YEL061C, strain CIN8, stronger effect = lower value 1 | locus YER015W, strain faa2, stronger effect = lower value 1 | locus YER016W, strain bim1, stronger effect = lower value 1.01 | locus YER110C, stronger effect = lower value 0.97 | locus YER111C, strain swi4, stronger effect = lower value 1 | locus YER155C, strain BEM2 (second series), stronger effect = lower value 0.994 | locus YER155C, strain BEM2, stronger effect = lower value 0.999 | locus YER167W, strain BCK2, stronger effect = lower value 1.02 | locus YFR010W, strain ubp6, stronger effect = lower value 1 | locus YGL078C, strain dbp3, stronger effect = lower value 0.962 | locus YGL086W, strain mad1, stronger effect = lower value 0.996 | locus YGL167C, strain pmr1, stronger effect = lower value 0.995 | locus YGL173C, strain kem1, stronger effect = lower value 1.01 | locus YGL227W, strain vid30, stronger effect = lower value 0.992 | locus YGL240W, strain doc1, stronger effect = lower value 1.01 | locus YGL248W, strain PDE1, stronger effect = lower value 0.988 | locus YGL253W, strain hxk2, stronger effect = lower value 1.02 | locus YGR135W, strain pre9, stronger effect = lower value 0.948 | locus YGR252W, strain gcn5, stronger effect = lower value 0.91 | locus YHR013C, strain ard1, stronger effect = lower value 1.01 | locus YHR027C, strain rpn1, stronger effect = lower value 0.996 | locus YHR030C, strain SLT2, stronger effect = lower value 1.01 and 1 | locus YHR079C, strain IRE1 (second series), stronger effect = lower value 0.993 | locus YHR079C, strain IRE1, stronger effect = lower value 1 | locus YHR094C, strain hxt1, stronger effect = lower value 0.991 | locus YHR129C, strain ARP1, stronger effect = lower value 0.996 | locus YHR142W, strain chs7, stronger effect = lower value 0.993 | locus YHR200W, strain rpn10, stronger effect = lower value 0.985 | locus YIL066C, strain RNR3, stronger effect = lower value 0.998 | locus YIL073C, strain SPO22, stronger effect = lower value 1.01 | locus YIL125W, strain kgd1, stronger effect = lower value 0.975 | locus YIR030C, strain dcg1, stronger effect = lower value 0.988 | locus YJL092W, strain hpr5, stronger effect = lower value 1 | locus YJL095W, strain BCK1 (second series), stronger effect = lower value 1.01 | locus YJL095W, strain BCK1, stronger effect = lower value 0.978 and 1.02 | locus YJL115W, strain asf1, stronger effect = lower value 1.01 | locus YJL129C, strain trk1, stronger effect = lower value 0.986 | locus YJL134W, strain LCB3, stronger effect = lower value 1 | locus YJL154C, strain vps35, stronger effect = lower value 1.01 | locus YJL164C, strain tpk1, stronger effect = lower value 1.01 | locus YJL166W, strain qcr8, stronger effect = lower value 0.992 | locus YJL168C, strain set2, stronger effect = lower value 0.978 | locus YJL187C, strain SWE1 (second series), stronger effect = lower value 0.985 | locus YJL187C, strain SWE1, stronger effect = lower value 0.998 | locus YJR043C, strain POL32, stronger effect = lower value 1.01
